Assays:
Assay in all cases: DAPPL (digital affinity profiling via proximity ligation, sequencing); 10 mM Tris-HCl pH 7.5, 50 mM NaCl, 1 mM DTT, 4% glycerol, room temperature, 30 min; GST-TFs on glutathione beads, 16-mer random dsDNA library, 0.1% formaldehyde crosslink after washing; high values mean tight binding
Settings in all cases: protein: recombinant; tags: N-terminal GST; dsDNA, one strand shown
FLI1 = target: T1, FLI1 (Homo sapiens, UniProt Q01543 1-452)
T1 sequence: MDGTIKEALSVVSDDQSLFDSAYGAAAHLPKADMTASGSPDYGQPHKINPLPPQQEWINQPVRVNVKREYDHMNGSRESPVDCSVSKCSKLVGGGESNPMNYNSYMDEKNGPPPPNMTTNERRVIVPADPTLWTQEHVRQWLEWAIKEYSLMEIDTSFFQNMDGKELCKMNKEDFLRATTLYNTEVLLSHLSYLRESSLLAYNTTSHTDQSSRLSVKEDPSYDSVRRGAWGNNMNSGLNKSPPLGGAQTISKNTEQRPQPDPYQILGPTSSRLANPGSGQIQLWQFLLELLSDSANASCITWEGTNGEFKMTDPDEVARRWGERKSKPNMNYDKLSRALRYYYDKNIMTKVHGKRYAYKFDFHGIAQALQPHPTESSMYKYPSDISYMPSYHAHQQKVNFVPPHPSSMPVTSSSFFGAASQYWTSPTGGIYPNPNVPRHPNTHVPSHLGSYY
Procedure, shortened: (§1)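 Binding signal is defined as a hexamer's read frequency for one factor over its frequency for the tag-only sample. To obtain reads, GST-fused human transcription factors were expressed in yeast, captured on glutathione beads, barcoded with DNA and pooled with that sample. Pools met 200 nmole of a 16-mer random double-stranded DNA library in Tris/NaCl/DTT/glycerol buffer for 30 min at room temperature before washing, 0.1% formaldehyde crosslinking, proximity ligation (BsaI/T4 ligase, 1 h, 37 °C), PCR and Illumina NextSeq500 sequencing.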

ELK1 = target: T2, ELK1 (Homo sapiens, UniProt P19419 1-428)
T2 sequence: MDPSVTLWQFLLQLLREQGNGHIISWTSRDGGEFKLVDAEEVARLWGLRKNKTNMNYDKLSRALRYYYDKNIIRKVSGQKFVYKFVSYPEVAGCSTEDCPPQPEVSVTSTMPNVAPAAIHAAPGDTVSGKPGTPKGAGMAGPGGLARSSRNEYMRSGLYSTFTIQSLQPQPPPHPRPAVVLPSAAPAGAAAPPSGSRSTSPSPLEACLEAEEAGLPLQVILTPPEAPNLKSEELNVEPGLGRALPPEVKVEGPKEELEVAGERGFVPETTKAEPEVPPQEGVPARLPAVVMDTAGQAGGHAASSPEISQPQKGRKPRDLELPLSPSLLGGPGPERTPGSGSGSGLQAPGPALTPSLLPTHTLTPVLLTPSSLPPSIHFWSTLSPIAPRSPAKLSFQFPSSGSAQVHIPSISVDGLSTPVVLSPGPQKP
Procedure, shortened: as §1

GABPA = target: T3, GABPA (Homo sapiens, UniProt Q06546 1-454)
T3 sequence: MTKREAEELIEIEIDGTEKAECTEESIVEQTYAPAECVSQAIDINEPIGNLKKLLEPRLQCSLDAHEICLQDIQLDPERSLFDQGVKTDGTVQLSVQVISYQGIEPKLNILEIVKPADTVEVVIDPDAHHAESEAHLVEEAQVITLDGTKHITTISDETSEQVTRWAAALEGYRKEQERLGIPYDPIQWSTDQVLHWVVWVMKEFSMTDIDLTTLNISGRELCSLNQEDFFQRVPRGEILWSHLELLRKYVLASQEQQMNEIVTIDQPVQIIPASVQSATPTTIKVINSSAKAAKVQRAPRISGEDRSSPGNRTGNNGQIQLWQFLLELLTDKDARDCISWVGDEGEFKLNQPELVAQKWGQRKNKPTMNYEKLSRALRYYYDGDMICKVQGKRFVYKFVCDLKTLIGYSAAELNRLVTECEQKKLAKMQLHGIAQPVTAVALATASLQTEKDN
Procedure, shortened: as §1

ERG = target: T4, ERG (Homo sapiens, UniProt P11308 1-479)
T4 sequence: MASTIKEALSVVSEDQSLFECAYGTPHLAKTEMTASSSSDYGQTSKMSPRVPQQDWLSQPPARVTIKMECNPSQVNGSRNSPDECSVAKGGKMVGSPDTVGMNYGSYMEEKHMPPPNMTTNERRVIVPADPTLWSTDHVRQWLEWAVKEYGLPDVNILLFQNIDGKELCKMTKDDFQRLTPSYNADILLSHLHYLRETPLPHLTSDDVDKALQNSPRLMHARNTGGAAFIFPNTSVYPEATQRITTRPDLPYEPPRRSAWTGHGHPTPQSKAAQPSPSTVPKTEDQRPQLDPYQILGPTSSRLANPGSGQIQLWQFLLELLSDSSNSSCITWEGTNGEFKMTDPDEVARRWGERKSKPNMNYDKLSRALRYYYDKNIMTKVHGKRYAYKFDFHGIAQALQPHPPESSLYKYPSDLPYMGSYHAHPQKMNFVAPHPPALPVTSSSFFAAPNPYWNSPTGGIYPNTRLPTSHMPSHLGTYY
Procedure, shortened: as §1

ELF1 = ELF1 (Homo sapiens, UniProt P32519 1-619)
Procedure, shortened: as §1

EHF = target: T5, EHF (Homo sapiens, UniProt Q9NZC4 1-300)
T5 sequence: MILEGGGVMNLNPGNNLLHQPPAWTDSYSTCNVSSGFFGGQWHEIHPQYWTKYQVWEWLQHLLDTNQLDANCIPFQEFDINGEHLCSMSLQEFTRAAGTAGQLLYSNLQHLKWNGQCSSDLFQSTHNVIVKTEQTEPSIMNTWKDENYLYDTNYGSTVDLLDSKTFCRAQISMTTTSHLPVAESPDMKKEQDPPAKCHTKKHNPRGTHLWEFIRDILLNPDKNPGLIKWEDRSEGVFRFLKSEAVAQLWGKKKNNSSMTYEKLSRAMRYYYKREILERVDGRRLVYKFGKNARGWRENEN
Procedure, shortened: as §1

SPIB = SPIB (Homo sapiens, UniProt Q01892 1-262)
Procedure, shortened: as §1

ELK3 = target: T6, ELK3 (Homo sapiens, UniProt P41970 1-407)
T6 sequence: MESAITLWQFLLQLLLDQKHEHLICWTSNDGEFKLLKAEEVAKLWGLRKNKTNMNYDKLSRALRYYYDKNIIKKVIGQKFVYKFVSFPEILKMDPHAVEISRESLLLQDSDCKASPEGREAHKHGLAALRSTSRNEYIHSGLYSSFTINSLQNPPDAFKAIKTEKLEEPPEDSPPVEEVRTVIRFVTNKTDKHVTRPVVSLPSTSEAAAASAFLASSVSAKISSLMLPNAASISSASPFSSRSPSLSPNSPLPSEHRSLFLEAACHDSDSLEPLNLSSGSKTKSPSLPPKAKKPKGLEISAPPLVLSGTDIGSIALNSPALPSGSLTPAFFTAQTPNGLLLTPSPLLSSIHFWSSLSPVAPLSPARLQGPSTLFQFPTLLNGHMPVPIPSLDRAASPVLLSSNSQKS
Procedure, shortened: as §1

ELK4 = target: T7, ELK4 (Homo sapiens, UniProt P28324-2 1-405)
T7 sequence: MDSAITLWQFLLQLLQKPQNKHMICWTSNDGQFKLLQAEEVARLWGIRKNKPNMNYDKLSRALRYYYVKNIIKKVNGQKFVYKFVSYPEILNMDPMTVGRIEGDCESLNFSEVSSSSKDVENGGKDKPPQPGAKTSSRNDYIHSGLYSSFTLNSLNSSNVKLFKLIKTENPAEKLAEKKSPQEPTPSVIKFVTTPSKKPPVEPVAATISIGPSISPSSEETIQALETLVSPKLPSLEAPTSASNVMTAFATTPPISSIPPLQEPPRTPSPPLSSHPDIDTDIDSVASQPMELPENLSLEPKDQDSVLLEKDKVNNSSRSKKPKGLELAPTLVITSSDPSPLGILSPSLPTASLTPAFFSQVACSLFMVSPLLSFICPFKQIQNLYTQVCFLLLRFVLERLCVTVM
Procedure, shortened: as §1

ETV2 = target: T8, ETV2 (Homo sapiens, UniProt O00321 1-342)
T8 sequence: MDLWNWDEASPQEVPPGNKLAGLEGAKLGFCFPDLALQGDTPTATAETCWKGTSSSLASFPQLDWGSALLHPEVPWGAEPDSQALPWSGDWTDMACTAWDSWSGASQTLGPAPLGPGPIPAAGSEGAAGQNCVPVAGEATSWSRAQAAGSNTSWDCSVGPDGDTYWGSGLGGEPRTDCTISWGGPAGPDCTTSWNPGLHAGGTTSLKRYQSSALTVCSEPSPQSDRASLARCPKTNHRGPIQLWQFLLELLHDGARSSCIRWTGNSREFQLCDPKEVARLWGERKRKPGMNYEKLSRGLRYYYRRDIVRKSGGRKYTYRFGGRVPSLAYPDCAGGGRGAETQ
Procedure, shortened: as §1

ETV3L = target: T9, ETV3L (Homo sapiens, UniProt Q6ZN32 1-361)
T9 sequence: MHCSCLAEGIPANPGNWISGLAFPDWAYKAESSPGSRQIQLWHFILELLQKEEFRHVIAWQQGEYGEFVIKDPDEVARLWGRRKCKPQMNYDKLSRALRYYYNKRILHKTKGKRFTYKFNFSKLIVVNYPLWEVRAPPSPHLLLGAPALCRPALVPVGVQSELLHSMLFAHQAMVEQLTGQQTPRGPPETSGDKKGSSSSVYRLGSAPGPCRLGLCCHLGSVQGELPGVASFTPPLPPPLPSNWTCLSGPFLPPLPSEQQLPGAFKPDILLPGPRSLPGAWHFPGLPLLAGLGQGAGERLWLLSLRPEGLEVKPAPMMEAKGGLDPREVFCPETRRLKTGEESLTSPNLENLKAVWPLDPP
Procedure, shortened: as §1

ETS2 = target: T10, ETS2 (Homo sapiens, UniProt P15036 1-469)
T10 sequence: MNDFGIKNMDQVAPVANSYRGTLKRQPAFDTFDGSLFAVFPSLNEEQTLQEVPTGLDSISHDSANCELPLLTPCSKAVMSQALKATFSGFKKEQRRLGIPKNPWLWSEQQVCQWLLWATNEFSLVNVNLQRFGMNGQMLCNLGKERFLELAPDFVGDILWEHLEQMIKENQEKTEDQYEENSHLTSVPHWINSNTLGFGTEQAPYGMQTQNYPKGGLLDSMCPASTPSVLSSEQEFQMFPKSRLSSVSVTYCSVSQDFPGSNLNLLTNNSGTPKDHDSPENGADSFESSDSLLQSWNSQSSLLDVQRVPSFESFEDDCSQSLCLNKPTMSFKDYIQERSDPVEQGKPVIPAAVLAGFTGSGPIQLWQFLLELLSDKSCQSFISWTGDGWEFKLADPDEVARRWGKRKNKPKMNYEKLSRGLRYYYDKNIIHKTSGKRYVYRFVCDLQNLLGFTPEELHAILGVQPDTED
Procedure, shortened: as §1

ETV7 = target: T11, ETV7 (Homo sapiens, UniProt Q9Y603 1-341)
T11 sequence: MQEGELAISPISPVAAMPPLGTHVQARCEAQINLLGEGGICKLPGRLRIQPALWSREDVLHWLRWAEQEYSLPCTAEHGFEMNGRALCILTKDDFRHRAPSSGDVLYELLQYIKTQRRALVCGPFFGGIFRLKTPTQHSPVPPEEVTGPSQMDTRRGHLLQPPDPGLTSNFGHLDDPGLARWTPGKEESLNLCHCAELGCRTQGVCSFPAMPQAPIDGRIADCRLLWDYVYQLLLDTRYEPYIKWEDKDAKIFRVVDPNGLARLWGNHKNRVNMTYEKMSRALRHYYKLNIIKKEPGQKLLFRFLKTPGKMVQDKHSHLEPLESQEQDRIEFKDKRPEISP
Procedure, shortened: as §1

ETV3 = target: T12, ETV3 (Homo sapiens, UniProt P41162-2 1-143)
T12 sequence: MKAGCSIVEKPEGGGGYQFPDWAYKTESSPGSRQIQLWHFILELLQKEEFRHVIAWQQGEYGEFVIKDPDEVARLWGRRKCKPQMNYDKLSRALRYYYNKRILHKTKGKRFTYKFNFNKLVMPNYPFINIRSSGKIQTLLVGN
Procedure, shortened: as §1

ELF1, sequence (P32519 whole entry): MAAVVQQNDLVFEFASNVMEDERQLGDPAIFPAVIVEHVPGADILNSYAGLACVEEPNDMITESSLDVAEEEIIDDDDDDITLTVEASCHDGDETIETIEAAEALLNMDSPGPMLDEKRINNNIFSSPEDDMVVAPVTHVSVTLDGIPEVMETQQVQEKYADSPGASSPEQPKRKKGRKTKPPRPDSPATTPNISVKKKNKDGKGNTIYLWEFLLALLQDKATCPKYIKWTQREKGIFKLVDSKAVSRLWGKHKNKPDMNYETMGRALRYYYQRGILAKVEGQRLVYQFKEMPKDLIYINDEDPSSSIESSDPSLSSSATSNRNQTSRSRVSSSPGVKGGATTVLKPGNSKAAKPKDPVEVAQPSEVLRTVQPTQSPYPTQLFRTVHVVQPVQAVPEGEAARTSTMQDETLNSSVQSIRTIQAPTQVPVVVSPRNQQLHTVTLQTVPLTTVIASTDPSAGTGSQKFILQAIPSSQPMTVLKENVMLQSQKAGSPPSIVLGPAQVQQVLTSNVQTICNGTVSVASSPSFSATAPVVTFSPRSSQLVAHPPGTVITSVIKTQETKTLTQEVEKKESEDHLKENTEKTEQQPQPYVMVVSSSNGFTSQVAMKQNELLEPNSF
SPIB, sequence (Q01892 whole entry): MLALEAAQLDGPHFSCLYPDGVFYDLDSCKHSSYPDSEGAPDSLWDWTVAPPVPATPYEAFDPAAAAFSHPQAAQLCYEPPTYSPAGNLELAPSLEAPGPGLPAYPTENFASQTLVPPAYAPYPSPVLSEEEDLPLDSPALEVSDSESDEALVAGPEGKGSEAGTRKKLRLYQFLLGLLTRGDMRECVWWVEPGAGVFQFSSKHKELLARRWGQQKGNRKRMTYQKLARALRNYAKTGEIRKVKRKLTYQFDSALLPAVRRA

Sequence: CAGCGC
- binding signal (FLI1): 1.09 fold enrichment (6-mer frequency, TF over GST control)
- binding signal (ELK1): 1.03 fold enrichment (6-mer frequency, TF over GST control)
- binding signal (GABPA): 1.01 fold enrichment (6-mer frequency, TF over GST control)
- binding signal (ERG): 1.03 fold enrichment (6-mer frequency, TF over GST control)
- binding signal (ELF1): 1.08 fold enrichment (6-mer frequency, TF over GST control)
- binding signal (EHF): 1.01 fold enrichment (6-mer frequency, TF over GST control)
- binding signal (SPIB): 1.07 fold enrichment (6-mer frequency, TF over GST control)
- binding signal (ELK3): 1.06 fold enrichment (6-mer frequency, TF over GST control)
- binding signal (ELK4): 1.06 fold enrichment (6-mer frequency, TF over GST control)
- binding signal (ETV2): 1.07 fold enrichment (6-mer frequency, TF over GST control)
- binding signal (ETV3L): 1.09 fold enrichment (6-mer frequency, TF over GST control)
- binding signal (ETS2): 1.1 fold enrichment (6-mer frequency, TF over GST control)
- binding signal (ETV7): 1.02 fold enrichment (6-mer frequency, TF over GST control)
- binding signal (ETV3): 1 fold enrichment (6-mer frequency, TF over GST control)

— paper PMC7862700, “An all-to-all approach to the identification of sequence-specific readers for epigenetic DNA modifications on cytosine”
